# Most compounds without a hit are left out; they make up all but 2.4% or so of the library.
# FEN1 inhibitor: human FEN1 inhibition; P39748; Recombinant FEN1 flap cleavage, fluorescence, 15 min; Potency, µM (doses to about 114 µM), for the others: at the highest dose activity change, negative = inhibition, hits mostly inhibitors; 390,000 tested, 0.35% active; note: potency is the fitted concentration of half-maximal effect; % is set by controls: 0 for no effect and ±100 for the full control effect; nearly all actives have a fitted effect of over 65% in size
#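 Potency values derive from four-parameter Hill fits of normalized qHTS data. The reaction used 10 nM FEN1 preincubated 15 min at room temperature with compound, then 50 nM DNA substrate, read at 0 and 15 min.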
# POLI inh: inhibitors of human DNA polymerase iota | Q9UNA4 | Pol iota fluorescent replication assay, 10 min | Potency, µM (highest dose often 115 µM), for the others: top-dose activity, negative = inhibition, hits mostly inhibitors | 390,000 tested, 1% active; note: potency is the fitted concentration of half-maximal effect
#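 Pol iota at 10 nM preincubated 15 min with compounds at room temperature; reaction started with fluorescent substrate, 50 nM final. Fluorescence read kinetically at 0 and 10 min; buffer-only wells as negative control.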
# POLB inh: DNA polymerase beta (human) inhibition; 340,000 tested, 1.3% active; Potency, µM (titrated, usually from 114 µM), for the others: top-dose activity change, negative = inhibition, most hits filed as inhibitors; P06746; Pol beta primer extension/strand displacement, fluorescence kinetic; AID 485314; note: potency is the fitted concentration of half-maximal effect; % is set by controls: 0 for no effect and ±100 for the full control effect
#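 Values derive from four-parameter Hill fits of normalized kinetic data: reads at 0 and 10 min following addition of 50 nM substrate to 10 nM Pol beta preincubated 15 min with compound.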
# Pol eta inh-1: blocks human DNA polymerase eta activity | recombinant Pol eta, fluorescent DNA replication assay | Q9Y253 | Potency, µM (titrated, usually from 114 µM), for the others: at the top dose activity change, negative = inhibition, usual class: inhibitors | 390,000 tested, 1.2% active; note: potency is the fitted concentration of half-maximal effect; % is set by controls: 0 for no effect and ±100 for the full control effect
#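 Fluorescent replication assay: 50 nM final substrate added after a 15 min room-temperature compound preincubation with 10 nM enzyme. Signal taken at 0 min and again at 10 min.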
# WRN helicase inh: inhibitors of human WRN helicase | Q14191 | Potency, µM (series often up to 114 µM), without a hit: top-dose activity change, negative = inhibition, hits mostly inhibitors | 360,000 tested, 0.46% active | WRN helicase unwinding, fluorescent forked duplex, kinetic; note: potency is the fitted concentration of half-maximal effect; % is set by controls: 0 for no effect and ±100 for the full control effect; nearly all actives have a fitted effect of over 55% in size
#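 Primary qHTS, 1536-well format. 20 nM WRN + compound, 15 min RT; start with 100 nM forked fluorophore/quencher duplex, 2 mM ATP (final); kinetic read ex 525/em 598 nm.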
# Pol kappa inh-1: inhibitors of human DNA polymerase kappa. Q9UBT6. 400,000 tested, 0.53% active. Potency, µM (series often up to 107 µM), without a hit: at the top dose activity, negative = inhibition, actives largely listed as inhibitors. AID 588579. purified Pol kappa, fluorescent DNA synthesis assay, 10 min; note: potency is the fitted concentration of half-maximal effect; % is set by controls: 0 for no effect and ±100 for the full control effect
# Target sequence (Q9UBT6 whole entry, looked up): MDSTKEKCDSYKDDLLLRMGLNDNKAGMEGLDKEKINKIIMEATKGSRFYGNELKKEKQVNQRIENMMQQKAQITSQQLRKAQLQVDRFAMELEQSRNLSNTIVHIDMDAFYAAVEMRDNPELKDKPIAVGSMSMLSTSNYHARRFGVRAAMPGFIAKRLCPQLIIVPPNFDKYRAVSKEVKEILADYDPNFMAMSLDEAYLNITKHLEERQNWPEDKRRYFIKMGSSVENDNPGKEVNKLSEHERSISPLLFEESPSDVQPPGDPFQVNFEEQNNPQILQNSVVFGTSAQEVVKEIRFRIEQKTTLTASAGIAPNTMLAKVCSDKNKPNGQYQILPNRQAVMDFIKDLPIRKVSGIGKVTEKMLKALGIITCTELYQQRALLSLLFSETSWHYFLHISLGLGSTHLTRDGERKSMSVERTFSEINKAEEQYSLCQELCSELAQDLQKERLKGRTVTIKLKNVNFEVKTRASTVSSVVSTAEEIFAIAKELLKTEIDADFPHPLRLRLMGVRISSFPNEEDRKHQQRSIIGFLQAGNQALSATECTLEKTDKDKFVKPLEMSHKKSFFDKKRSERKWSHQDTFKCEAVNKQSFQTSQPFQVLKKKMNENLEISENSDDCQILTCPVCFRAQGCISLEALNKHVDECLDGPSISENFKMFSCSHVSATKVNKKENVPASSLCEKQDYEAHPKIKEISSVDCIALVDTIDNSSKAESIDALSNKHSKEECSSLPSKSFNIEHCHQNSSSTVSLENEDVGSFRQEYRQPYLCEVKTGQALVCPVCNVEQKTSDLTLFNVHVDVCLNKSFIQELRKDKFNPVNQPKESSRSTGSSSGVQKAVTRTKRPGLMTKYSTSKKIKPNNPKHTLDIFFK
#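 Readout: fluorescence, taken kinetically at 0 and 10 min. Conditions: 10 nM Pol kappa, 15 min RT compound preincubation, 50 nM substrate final. Controls: enzyme-free buffer wells.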
# Pol iota confirm: Confirm cherry-picked inhibitors of human polymerase iota. Potency, µM, hits mostly inhibitors. AID 720496. Pol iota primer extension, TAMRA/BHQ fluorescence. 1,500 tested, 77% active. shares compounds with Pol kappa inh-1; note: potency is the fitted concentration of half-maximal effect
# GALK inh confirm: galactokinase (human) inhibition, confirmation; purified GALK, Kinase-Glo ATP depletion luminescence; Potency, µM (doses to about 115 µM), for inactives: at the highest dose activity, negative = inhibition, usual class: inhibitors; shares compounds with Pol eta inh-1; AID 2015; 150 tested, 70% active
# GALK redox cs: redox cycling activity in phenol red-HRP assay | Potency, µM (series often up to 115 µM), without a hit: at the highest dose activity change, negative = H2O2 signal, actives largely listed as inhibitors | shares compounds with Pol eta inh-1 | Phenol red-HRP H2O2 redox cycling, absorbance 600 nm | 150 tested, 40% active
# HEK293 viability: reduces HEK-293 cell viability in GALK counter-screen | shares compounds with Pol eta inh-1 | Potency, µM (titrated, usually from 46.1 µM), inactives show top-dose activity change, negative = cytotoxicity, usual class: inhibitors | 170 tested, 10% active | HEK-293 viability, ATP luminescence (CellTiter-Glo), 24/48 h | AID 2547; note: potency is the fitted concentration of half-maximal effect; % is set by controls: 0 for no effect and ±100 for the full control effect
# Pol kappa inh-2: confirmation of human DNA polymerase kappa inhibitors. shares compounds with Pol eta inh-1. purified Pol-kappa, fluorescent strand-displacement substrate. Potency, µM, usual class: inhibitors. 920 tested, 76% active. AID 720501; note: potency is the fitted concentration of half-maximal effect
# Pol eta inh-2: Pol eta (human) inhibition, cherry-pick confirmation. shares compounds with Pol eta inh-1. Pol eta primer extension, TAMRA/BHQ fluorescence, 10 min. Potency, µM, usual class: inhibitors. 2,600 tested, 64% active. AID 720502; note: potency is the fitted concentration of half-maximal effect
# * hit, by the source's call; ? = inconclusive; nt = not tested or not shown; ! = repeats disagree; [ ] = dose if it differs, or a comment. Calls come from the whole dose curve; as a rule, active = well fitted curve in the direction sought with a large enough effect; inconclusive = small, poorly fitted or top-dose-only effect, or another doubt; inactive = no such curve, though single readings can be large; an effect the other way counts as inactive or inconclusive.
SMILES,FEN1 inhibitor,POLI inh,POLB inh,Pol eta inh-1,WRN helicase inh,Pol kappa inh-1,Pol iota confirm,Pol eta inh-2,others
CCN1Cc2c(cc(OC)c(OC)c2OC)-c2ccccc2S1(=O)=O,4%,-11%,nt,-9%,0%,13%,nt,nt,
O=C(NCCCN1CCOCC1)c1cc(-c2ccc(F)cc2)nc2ccccc12,7%,-2%,nt,-9%,4%,-17%,nt,nt,
Cc1ccc(N(C)S(=O)(=O)c2ccc3[nH]c4c(c3c2)CCCC4)cc1,-4%,-3%,0%,-17%,nt,-2%,nt,nt,
COc1ccc(C(=O)C=Cc2ccc3c(c2)OCO3)cc1OC,nt,nt,nt,-10%,-1%,nt,nt,nt,
CCCCn1c(Cl)nc2c1c(=O)n(C)c(=O)n2C,1%,-4%,86%,-5%,8%,-5%,nt,nt,
Cc1cccc(Cn2ccc(-c3ccc(Cl)cc3)c(C#N)c2=O)c1,-3%,-5%,-6%,-15%,-1%,-2%,nt,nt,
Oc1ccc(-c2csc(-c3cccnc3)n2)cc1O,-18%,28µM*,?,25µM*,?,32µM*,84*,?,
O=C(O)c1ccc(NC2=C/C(=N/S(=O)(=O)c3ccccc3)c3ccccc3C2=O)cc1,?,?,-24%,8.9µM*,?,-11%,19*,21*,GALK inh confirm=?;GALK redox cs=6µM*;HEK293 viability=11µM*
C/C(=N\Nc1ccc(Cl)c(C(=O)O)c1)c1ccc[nH]1,-32%,45µM*,32µM*,14µM*,?,45µM*,53*,27*,
CC(C)(O)c1ccccc1CC[C@@H](SCC1(CC(=O)O)CC1)c1cccc(/C=C/c2ccc3ccc(Cl)cc3n2)c1,-17%,45µM*,nt,?,-7%[11.6 µM],-35%,?,nt,Pol kappa inh-2=84*
O=C(CSc1ccsc1[N+](=O)[O-])Nc1cccc(F)c1,?,?,7.1µM*,22µM*,?,22µM*,67*,48*,
CC1(C)N=C(Nc2nc3ccccc3o2)NC2=C1C(=O)CCC2,nt,nt,nt,nt,nt,nt,nt,nt,HEK293 viability=-27%
N#Cc1c(N2CCCC2)nc(N)c2c(N)nc(N3CCCC3)cc12,?,2.5µM*,?,2.8µM*,-2%[11.6 µM],-16%,38*,60*,GALK inh confirm=2.1µM*;GALK redox cs=1.9µM*;HEK293 viability=-2%
Cc1nn(Cc2noc(C(=O)NCC3CCCO3)n2)c(C)c1Br (centres undefined),7%,18%,8%,-20%,3%[57.1 µM],10%,nt,nt,GALK inh confirm=-8%;GALK redox cs=4%;HEK293 viability=-5%
COc1ccccc1NC(=S)N(Cc1ccco1)Cc1cc2cccc(C)c2[nH]c1=O,-8%,8%,4%,-9%,-6%,-16%,nt,nt,
